Source: PubChem (National Center for Advancing Translational Sciences (NCATS))
Bst PK mod: pyruvate kinase (B. stearothermophilus) modulation. purified pyruvate kinase, luminescence ATP production; ribose 5-phosphate activator present at AC10. Potency, µM. hit rate 1.2% among 51,000; in the data active = potency below about 11 µM; inconclusive = mostly about 12 µM to 25 µM;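 the screen sought inhibitors and activators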;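 note: scaled between full activation by ribose 5 phosphate and full inhibition by luteolin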
15-hLO inh: inhibitors of human 15-lipoxygenase (ALOX15); P16050; purified 15hLO-1, xylenol orange hydroperoxide absorbance; Potency, µM (doses to about 57.1 µM), inactives show top-dose activity change, negative = inhibition, usual class: inhibitors; hit rate 1.4% among 74,000; note: % is set by controls: 0 for no effect and ±100 for the full control effect; nearly all actives have a fitted effect of over 55% in size
Target sequence (P16050 whole entry, looked up): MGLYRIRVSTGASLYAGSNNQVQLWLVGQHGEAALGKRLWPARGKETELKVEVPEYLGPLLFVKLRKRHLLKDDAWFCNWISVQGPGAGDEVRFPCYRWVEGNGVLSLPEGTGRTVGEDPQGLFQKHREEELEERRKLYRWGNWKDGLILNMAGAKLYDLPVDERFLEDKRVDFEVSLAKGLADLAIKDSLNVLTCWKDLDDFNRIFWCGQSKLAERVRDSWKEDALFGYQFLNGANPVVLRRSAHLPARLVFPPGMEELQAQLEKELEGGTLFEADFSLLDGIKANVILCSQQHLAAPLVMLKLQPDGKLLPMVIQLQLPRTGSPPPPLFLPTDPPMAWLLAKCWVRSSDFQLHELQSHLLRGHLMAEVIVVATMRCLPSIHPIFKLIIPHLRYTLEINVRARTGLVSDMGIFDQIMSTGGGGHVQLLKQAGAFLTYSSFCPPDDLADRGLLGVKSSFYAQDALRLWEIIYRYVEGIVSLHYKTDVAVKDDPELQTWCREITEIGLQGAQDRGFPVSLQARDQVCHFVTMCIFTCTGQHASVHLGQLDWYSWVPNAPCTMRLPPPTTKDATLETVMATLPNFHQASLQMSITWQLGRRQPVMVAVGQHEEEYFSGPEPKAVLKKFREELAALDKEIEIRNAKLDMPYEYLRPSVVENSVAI
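Purified human 15hLO-1 (40 nM final) in 25 mM Hepes pH 7.5, 0.01% Triton X-100 was preincubated with compound 15 min at room temperature, then reacted 6 min with 50 uM arachidonic acid; hydroperoxide detected by Fe-XO, 573/405 nm absorbance ratio.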
USP2a inhib: inhibitors of human ubiquitin-specific protease USP2a | O75604 | USP2a enzymatic assay, qHTS inhibition | Potency, µM (top dose mostly 38.3 µM), for the others: at the top dose activity change, negative = inhibition, hits mostly inhibitors | hit rate 0.1% among 60,000; note: nearly all actives have a fitted effect of over 60% in size
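USP2 core (20nM final) preincubated 30 min RT with compound, then Ub-PLA2 20nM and NBD C6-HPC 20uM final added; buffer 20mM Tris-HCl pH 8.0, 2mM CaCl2. Fluorescence Ex 460/Em 535 read at 0 and 2.5 h; normalized to NEM.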
Tau filament bind: binders of human tau filaments. P10636. recombinant tau filaments, thioflavin S fluorescence, 15 h; filaments grown with octadecylsulfate alongside compound. Potency, µM (series often up to 57.1 µM), for inactives: at the top dose activity change, negative = inhibition. hit rate 2% among 71,000;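 note: % is set by controls: 0 for no effect and ±100 for the full control effect; actives lower thioflavin S fluorescence by blocking filaments or displacing dye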
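His-tagged recombinant human tau (exons 2, 3, 10; 1 uM final) fibrillized with 30 uM sodium octadecylsulfate, 15 h at 37 C, in pH 7.4 HEPES buffer with 10 uM thioflavine S and 5 mM DTT. Reduced ThS fluorescence (450/510 nm) marks activity.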
GBA mod: alters purified human glucocerebrosidase activity; AID 360; purified enzyme, resorufin glucoside fluorescence (screen aimed at inhibitors), 20 min; hit rate 1.1% among 48,000; Potency, µM; in the data active = potency below about 15 µM; inconclusive = mostly about 16 µM to 33 µM;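 note: the screen sought inhibitors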
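Compounds titrated against 0.2 nM normal enzyme, 30 uM resorufin beta-D-glucopyranoside substrate, citrate/phosphate buffer with taurocholate and tween-20, pH 5.9. Reaction ran 20 min at room temperature; fluorescence (Ex 548/Em 600) gave AC50.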
Hsp90 Hop PPI: changes Hsp90-Hop TPR2A binding signal, up or down. AlphaScreen TPR2A-His6 binding biotin-Hsp90 C-terminal peptide. Potency, µM (top dose mostly 57 µM), inactives show at the top dose activity change, negative = inhibition. hit rate 0.44% among 71,000; active = well fitted curve in either direction with a large enough effect; inconclusive = small, poorly fitted or top-dose-only effect, or another doubt; note: % is set by controls: 0 for no effect and ±100 for the full control effect
The depositor's hits bear a star; i = inactive; ? = inconclusive; · = not tested or not shown; [ ] = another dose, or the depositor's remark. In the library only some 4.6% were active in any assay of this set; here they are far more common. Unless noted, calls come from the whole dose curve; as a rule, active = well fitted curve in the direction sought with a large enough effect; inconclusive = small, poorly fitted or top-dose-only effect, or another doubt; inactive = no such curve, though single readings can be large; an effect the other way counts as inactive or inconclusive. Potency is the fitted concentration of half-maximal effect.

SMILES	Bst PK mod	15-hLO inh	USP2a inhib	Tau filament bind	GBA mod	Hsp90 Hop PPI
Cc1nc(-c2ccccc2)sc1C(N)=O	·	9%	-3%	5%	>77	-2%
Cc1cccc2cccnc12	·	-4%	·	11%	·	-3%
CC1CN(S(=O)(=O)c2ccccc2)CC(C)O1 (stereo unspecified)	>57	8%	-1%	5%	>77	-1%
c1nc(NCCN2CCOCC2)c2c3c(sc2n1)CCCCC3	·	-1%	8%	-3%	7.5*	-5%
CCN(CCNS(=O)(=O)c1ccc2[nH]c(=O)sc2c1)c1ccccc1	·	-8%	·	-4%	·	-4%
COc1ccc(-n2c(SCC(=O)NCC3CCCO3)nc3n[nH]c(C)c3c2=N)cc1 (stereo unspecified)	>57	-5%	5%	-4%	>77	-3%
O=C(CN1C(=O)c2cccc3cccc1c23)Nc1ccc2c(c1)OCO2	1.9*	-20%	19%	94%	>77	3%
CC(C)=CCc1c(O)cc2occ(-c3ccc4c(c3)OCO4)c(=O)c2c1O	·	-16%	8%	·	·	·
COc1ccccc1N1CCN(c2nc3ccccc3nc2C(C#N)C(=O)OC(C)C)CC1 (stereo unspecified)	>57	-8%	24%	7.9µM*	>77	?
CSc1nc2sc3c(c2c(=O)[nH]1)CCCC3	·	-3%	·	·	·	·
Cc1ccc(CNC(=O)C2CCC(=O)N2C2CCCCC2)cc1 (stereo unspecified)	>57	8%	6%	2%	>77	0%
CCOC(=O)c1snc2c(=O)[nH]cnc12	>57	18%	·	2%	>77	1%
O=C(CSc1nc2nc(-c3cccs3)cc(C(F)(F)F)c2c(=O)[nH]1)NCc1ccco1	>11	-9%	2µM*	-22%	·	-6%
Cc1cc(C(=O)CSc2nnc(-c3cccs3)o2)c(C)n1-c1ccccc1	>11	20µM*	17%	12%	>77	-3%
COc1ccccc1-n1cc(C(=O)NCC(=O)N2CCN(c3ccccc3)CC2)c2ccccc2c1=O	3.7*	6%	24%	3%	>77	-5%
COc1ccc2cc(C#N)c(NC(C)C)nc2c1	·	-3%	-5%	2%	>77	?
CCOc1ccccc1O[C@@H](c1ccccc1)[C@@H]1CNCCO1	·	-5%[25.6 µM]	·	32µM*	·	?
COc1ccc(C2C3=C(CC(C)(C)CC3=O)Oc3ncn(Cc4ccco4)c(=N)c32)cc1 (stereo unspecified)	>57	-7%	25%	16µM*	>77	-24%
Cc1nc2ccccc2c(=O)n1NC(=O)COc1ccccc1	·	1%	-5%	-16%	·	-4%
Nc1cccc(-c2nc3ccccc3[nH]2)c1	·	14%	1%	-2%	·	0%
Cc1ccc2ccccc2c1COC(=O)c1nonc1N	i	-11%	3%	8%	·	-2%
COc1ccccc1CNc1nc(-c2ccccc2OC)nc2ccccc12	·	?	201%	4µM*	·	-10%
N#CC1=C(N)N(c2ccccc2C#N)C2=C(C(=O)CCC2)C1c1ccsc1 (stereo unspecified)	>57	-13%	28%	?	>77	?
CC(C)n1c(N2CCN(C(=O)N3CCCCC3)CC2)nc2ccccc21	>57	12%	7%	-10%	>77	1%
O=C(CSc1nnnn1-c1cccc2c1CCCC2)N1CCOCC1	11*	3%	·	-4%	·	-7%
SMILES	Bst PK mod	15-hLO inh	USP2a inhib	Tau filament bind	GBA mod	Hsp90 Hop PPI
O=C(c1cc(-c2ccco2)nn1-c1cccc(Cl)c1)N1CCCCC1	>57	7.9µM*	13%	?	·	-16%
CCCc1ccc(-c2ccc(C(=O)O)cc2)nc1	·	0%	·	-7%	·	2%
CCOc1ccc(N2Cc3ccccc3C2)cc1	·	-9%	·	16µM*	·	-16%
CCN(CC)S(=O)(=O)c1ccc(C(=O)NC2=C(C(=O)OC)SCC2)cc1	>57	-20%	-6%	?	>77	-22%
CCCn1c(=O)c(C(=O)Nc2ccccc2C(=O)OC)c(O)c2ccccc21	>57	-14%	41%	240%	14*	1%
COc1ccc(C(=O)Nc2nnc(C(F)(F)F)s2)cc1	·	0%	-2%	2%	3.3*	3%
COc1cc(OC)cc(C(=O)Nc2cccc(C(C)=O)c2)c1	·	5%	-2%	-5%	·	-1%
Cc1ccc(Cn2c(=N)n(CC(O)c3ccco3)c3ccccc32)cc1 (stereo unspecified)	>57	-8%	19%	-3%	10*	-4%
Cc1cccc(Nc2nc(N)nc(CN3CCN(Cc4ccc5c(c4)OCO5)CC3)n2)c1	>57	7%	32%	0%	9.8*	-8%
CCOc1cccc(-c2nnc(SCC(=O)Nc3ccc(OC)c(OC)c3)n2N)c1	>57	3%	2%	66%	>77	-3%
CCOC(=O)CNc1ccc2c(c1)OCO2	>57	2µM*	10%	55%	>77	-13%
CC1(C)Cc2c(C#N)c(NCc3ccco3)nc(-c3ccco3)c2CO1	>26	·	·	·	·	·
Nc1cc(-c2ccccc2)ccc1O	·	7.9µM*	30%	25µM*	>77	-9%
CCC(=O)N1CCN(c2ccc(NC(=O)c3cc4ccccc4o3)cc2Cl)CC1	>57	-17%	42%	73%	3.2*	-9%
O=C(Nc1ccc2c(c1)nc1n2CCN(Cc2ccccc2)C1)c1cccs1	·	-6%	56%	-28%	·	-7%
Cc1[nH]n2c(=O)c3c(nc2c1-c1ccc(Cl)cc1)CCC3	>57	12%	65%	0%	12*	-1%
Cc1ccc(C2C(C#N)=C(N)Oc3c2oc(CO)cc3=O)o1 (stereo unspecified)	>57	-16%	·	12%	>77	-7%
CCOC(=O)CSc1cccc2cccnc12	>57	-21%	6%	-7%	>77	16µM*
CCCc1cc(=O)oc2cc(C)c(CN3CCCC3)c(O)c12	>57	13µM*	-27%	13µM*	·	-22%
CO[C@H]1COC(=O)C/C=C\[C@@H](C)[C@H](OC)COC(=O)[C@H]2CCCN2C(=O)C/C=C\[C@@H]1C	·	7%[11.4 µM]	·	·	·	·
COc1ccc2[nH]cc(CCNc3cc(-c4ccccc4C(F)(F)F)ncn3)c2c1	·	16µM*	16%	-10%	·	-21%
CCCCc1ccc(C2C(C#N)=C(N)SC(N)=C2C#N)s1	·	0.79µM*	32%[7.66 µM]	0.32µM*	·	-11%[11 µM]
COc1ccc(NC(=O)CN2CC(c3ccccc3)CC2=O)cc1OC (stereo unspecified)	·	-2%	·	-3%	·	-1%[2.3 µM]
Cc1ccc2ccc3cccc4ccc1c2c34	·	-5%	·	16%	·	40µM*
CC(=O)N1CCN(c2ccc(NCc3ccc(C)cc3)cc2)CC1	>57	13µM*	7%	?	12*	-22%
CC(=O)OC/C=C(C)/C=C/C=C(C)/C=C/C1=C(C)CCCC1(C)C	·	-14%	7%	-1%	·	-2%
O=C(Cn1nnc(-c2ccccc2F)n1)Nc1ccc(S(=O)(=O)NC2CCCC2)cc1	>57	-9%	-1%	382%	6.9*	-6%
O=C(c1cccnc1)N1CCN(Cc2ccc3c(c2)OCO3)CC1	>57	-11%	-11%	25%	>77	-7%
CC(C)N=C(N)/N=C(\N)Nc1ccc(Cl)cc1	·	4%[25.6 µM]	-7%[17.1 µM]	?	·	-1%[26 µM]
